# From PubChem BioAssay
# aSyn 5UTR act: Activators working through SNCA 5'UTR binding (MLPCN); 300,000 compounds, 7.1% hits; activity score, % (tested at 7.5 µM), hits read low; alpha-synuclein 5'UTR reporter, activators screen; in the data active = activity score below about -60%
# Starred values were filed as active, the others as inactive. Not all results are given here.
SMILES,aSyn 5UTR act
CCOC(=O)c1c(-c2ccccc2)nc2cc(C)ccn12,-104.2*
O=C(COc1ccccc1)Nc1nc2ccccc2[nH]1,-150.3*
CCOC(=O)c1sc(=NC(=O)c2ccc(C)cc2)n(C)c1C,-195.9*
O=C(c1ccccc1)c1cc2ccccc2o1,-149.1*
Cc1cccnc1Nc1nc(-c2ccc(F)cc2)cs1,-226.2*
CC(=O)Nc1ccc(-c2csc(NCc3ccco3)n2)cc1,-138.0*
COc1ccc(/C=C/C(=O)c2ccccc2)c(OC)c1,-207.2*
Cc1ccc(C)c(-c2[nH]ncc2CN2CCCC(CO)(Cc3ccccc3C)C2)c1 (stereo not drawn),33.3
C/C(=N\NC(N)=S)C1=CCC2C3CC[C@H]4CC(O)CC[C@]4(C)C3CC[C@]12C (stereo partly drawn),-94.6*
CCOC(=O)C1CCN(C(=O)c2cc(COc3ccc(F)cc3F)on2)CC1,-144.0*
O=C(N/C(=C/c1cccc(Br)c1)c1nc(=S)[nH][nH]1)c1ccccc1,-77.1*
CCOC(=O)c1cccc(NC(=O)c2ccc(NC(=O)c3ccco3)cc2)c1,-67.2*
COc1cc(-c2cc(=O)c3c(O)cc(O)cc3o2)ccc1O,-79.0*
COc1cccc(-c2nnc(SCC(=O)Nc3cc(C)on3)o2)c1,-66.2*
CN1C(=O)NC(c2cccc(O)c2)C(C(=O)c2cccs2)C1(O)C(F)(F)F (stereo not drawn),-138.8*
COCn1c(-c2ccc(OC)cc2)nc2ccccc21,-191.9*
C/C(=N/NC(=O)c1ccoc1C)c1ccc(NC(=O)C2CCCC2)cc1,-120.9*
O=C(C1=C(O)C(=O)N(c2ncccn2)C1c1ccc(Cl)c(Cl)c1)c1ccco1 (stereo not drawn),-81.4*
COc1ccc(-n2ncc3c(N4CCC(C(N)=O)CC4)ncnc32)cc1,-124.1*
Cn1c(N)c(C(=O)/C=C/c2ccccc2)c(=O)[nH]c1=O,-139.7*
N#CC1=C(N)Oc2ccc3ccccc3c2C1c1cccnc1 (stereo not drawn),54.3
N#Cc1c(/N=C/c2cc(Br)cs2)sc2c1CCC2,-189.5*
Clc1ccc(COn2nnc3ccccc32)c(Cl)c1,-151.4*
COc1cccc(NC(=O)NCCC2=CCCCC2)c1,-183.5*
Clc1nc(CN2CCCCC2)nc2sc3c(c12)CCCC3,-67.7*
SMILES,aSyn 5UTR act
COc1ccccc1C(=O)Nc1cc(C)on1,-113.5*
COc1ccc(OC)c2sc(N3CCCCC3)nc12,-61.6*
Cc1ccc2c(COC(=O)c3n[nH]c4ccccc34)cc(=O)oc2c1,-172.0*
COc1ccc2c(c1)Cc1sc(NC(=O)c3ccccc3)nc1-2,-223.4*
Cc1ccc(C(=O)Oc2ccc(-c3nccc(-c4ccccn4)n3)cc2)cc1,-144.0*
C/C(=N\NC(=O)c1cc(Cl)ccc1O)c1ccc(Br)s1,-76.0*
O=C(NNc1nc2cc3c(cc2s1)OCCO3)c1ccccc1,-140.9*
CN(C)CCNc1ncnc2c1cnn2-c1ccc(Cl)cc1,-92.6*
Clc1cccc2sc(-c3nnc(-c4ccccc4)o3)c(Cl)c12,-136.9*
COc1ccc(-c2noc(-c3ccc4c(c3)OCO4)n2)cc1,-71.5*
CCOc1ccc(NC(=O)c2nn(C)cc2Br)cc1,-154.0*
NC(=O)c1ccsc1NC(=O)CCc1ccccc1,-152.6*
CC(C)N(C(=O)CSc1ncnc2sc(-c3ccccc3)cc12)C(C)C,-87.8*
COc1ccc(/C=N/Nc2nc3ccccc3[nH]2)cc1OC,-228.1*
CCOc1cc(CNc2ccccc2)cc(Br)c1OCC(=O)NC(C)(C)C,48.8
CCc1ccc(C(=O)NNc2ccccc2F)cc1,-83.4*
CCC(=O)Nc1cccc(NC(=S)NC(=O)c2ccc(Cl)cc2)c1,-150.9*
Cc1ccc(CC(=O)O/N=C(\N)c2ccccn2)cc1,-88.5*
COc1ccc(-c2coc3cc(OC(=O)N4CCOCC4)ccc3c2=O)cc1,-67.2*
COc1cc2c(cc1OC)C(C)N(C(=O)c1cc(C)on1)CC2 (stereo not drawn),97.1
CC1CCCN(C(=O)Nc2ccc(Br)cc2Cl)C1 (stereo not drawn),-91.1*
CC(C)(C)c1cc(C(=O)N/N=C/c2ccccc2O)n(-c2ccccc2)n1,62.4
Cc1ccc(NC(=O)c2ccc(OC(=O)CCN3C(=O)c4ccccc4C3=O)cc2)cc1,-146.2*
Cc1ccn2c(c1)nc(=S)n2C(=O)c1ccco1,-201.9*
C/C(=N\NC(=O)c1c(Br)cnn1C)c1ccc(NC(=O)c2ccc(F)cc2)cc1,-108.2*
SMILES,aSyn 5UTR act
Clc1ccc2c(c1)C(C1=NCCN1)c1ccccc1CS2 (stereo not drawn),78.7
Cc1nc(SCCC(=O)O)c2cc(-c3ccccc3)sc2n1,67.1
O=C(Nc1cccc(F)c1)Nc1ccccn1,-152.7*
Cn1cc(Br)c(C(=O)N/N=C/c2cc3c(cc2Cl)OCO3)n1,-140.3*
CCC1=[N+](CC(=O)c2ccc(C)cc2)CCn2c(C)ccc21,-193.7*
FC(F)Oc1ccc(C2N=C(c3ccccc3)NO2)cc1 (stereo not drawn),-199.0*
Cn1c(=O)n(C)c2cc(NC(=O)c3cc4ccccc4o3)ccc21,-146.0*
COc1cccc(C(=O)Nc2nnc(-c3ccccc3)s2)c1OC,-112.9*
Cc1ccc(S(=O)(=O)N2CCCCC2CCNC(=O)C(=O)NCc2ccco2)cc1 (stereo not drawn),-66.5*
Cc1ccc(N2CCN(C(=O)c3ccccc3NC(=O)c3ccccc3C(=O)O)CC2)cc1,-99.5*
C/C(=N/Nc1ccccc1C(=O)O)c1cccs1,-88.7*
CCOC(=O)c1sc(-c2ccccc2)cc1N,-116.3*
O=C(Nc1nnc(Cc2ccccc2)s1)Nc1ccccc1F,-103.4*
O=c1c2cc(N3CCOCC3)ccc2[nH]c(=S)n1Cc1ccc(Cl)cc1,-121.5*
O=C(Cc1c[nH]c2ccccc12)Nc1nc2ccccc2[nH]1,-101.3*
COc1ccc(N=C2C(=Nc3ccc(OC)cc3)N(c3ccccc3)C(=S)N2C(=O)c2ccc(Cl)cc2)cc1,-200.4*
O=C(NC(c1cccnc1)C(F)(F)F)c1cc(COc2ccc3c(c2)CCCC3)on1 (stereo not drawn),-104.1*
Cc1cccc(NCc2nc3ccccc3n2C)c1,-192.8*
S=C(Nc1ccc2[nH]ccc2c1)NC1CCCCC1,-104.9*
O=C(CCl)NCCN1C(=O)S/C(=C\c2cccnc2)C1=O,-99.1*
CC(=O)Nc1ccc(NC(=O)c2ccccc2F)cc1,-81.4*
Cc1ccc(CSc2ccc(-c3ccco3)nn2)cc1,-141.5*
CC1(C)Cc2c(sc3ncnc(NNC(=S)NCc4ccccc4)c23)CO1,86.8
O=C(Nc1cccc(-c2cn3ccccc3n2)c1)c1cnccn1,-87.3*
O=C(CSc1nnc(NC(=O)c2ccc(F)cc2F)s1)NC1CC1,-68.7*
SMILES,aSyn 5UTR act
c1ccc(Cc2cc(-c3ccccc3)on2)cc1,-129.5*
O=C(NNc1c2ccccc2nc2ccccc12)c1ccc(O)cc1O,-78.6*
O=C(O)c1ccccc1-c1csc(-c2ccccc2)n1,-118.2*
CCCc1cc(C(=O)NC2CCCCC2)no1,-146.4*
CCC(C)OC(=O)c1[nH]c2c(c1C)C(=O)CC(c1ccc(N(C)C)cc1)C2 (stereo not drawn),-91.9*
OCCNc1c2ccccc2nc2ccccc12,-167.1*
O=C1C(=C2SCCCS2)CC/C1=C\c1ccc(F)cc1,119.4
CCCCCn1cnc2sc(CC)cc2c1=O,-168.8*
CCc1ccc(NC(=S)Nc2cccc(OC)c2)cc1,-108.6*
O=[N+]([O-])c1ccc(O)c(-c2cc(C(F)(F)F)nc(-c3ccccc3)n2)c1,90.1
Cc1ccc2nc(-c3ccc(SCC(=O)Nc4nc(C)cs4)nc3)[nH]c2c1,-246.5*
COC(=O)c1ccccc1NC(=O)CSc1nnc(-c2ccc(C)cc2)o1,-129.8*
Oc1cccc(Nc2ncnc3c2oc2ccccc23)c1,-134.5*
COc1ccc(C(=O)/C=C/c2cc(C(=O)O)cc3c2OCOC3)c(O)c1,-75.4*
